Among all 5,500 compounds or so, about 2,000 (36%) were called active. About 18% were inconclusive and are not listed. No stated cut-off is given here; in the data, active means normalized growth mostly below about 0.91 (no sharp cut-off); inconclusive means no clear call, values can overlap the other calls; inactive means mostly above about 0.92. The list shows a part of the results.
Experiment: chemical genetic growth profiling, strain panel (AID 1159580);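 further: tested at 20 µM; growth read once vehicle control cultures reached saturation at 30 °C; 1 = growth at the plate median or of vehicle wells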
Details: S. cerevisiae deletion strains, growth OD

Measured: normalized growth

Nc1nc2c(nc(Br)n2C2OC3COP(=O)(O)O[C@@H]3C2O)c(=O)[nH]1 (stereo not given in full)
inactive: locus YAL040C, strain CLN3, stronger effect = lower value 0.947 | locus YDR363W, strain ESC2, stronger effect = lower value 0.993 | locus YER002W, strain NOP16, stronger effect = lower value 1.02 | locus YGR229C, strain SMI1, stronger effect = lower value 1.02 | locus YMR307W, strain GAS1, stronger effect = lower value 0.998 | locus YNL153C, strain GIM3, stronger effect = lower value 1.05 | locus YNL175C, strain NOP13, stronger effect = lower value 1.02 | locus YNL197C, strain WHI3, stronger effect = lower value 1.01 | locus YNL224C, strain SQS1, stronger effect = lower value 1.02 | locus YOR083W, strain WHI5 (second series), stronger effect = lower value 1.02

Reference: PubChem BioAssay AID1159580 (chemical genetic matrix, 2015)
